# Hits are enriched below; roughly 3.3% of the tested compounds scored in any of these assays.
# Tau fluor cs – Counterscreen qHTS for Inhibitors of Tau Fibril Formation, Fluorescence Polarization. tau K18 P301L Alexa594 fluorescence, heparin fibrillization. Potency, µM (top dose mostly 57.7 µM), for inactives: at the highest dose activity change, negative = decrease. 280,000 compounds, 0.93% hits; also: nearly all actives have a fitted effect of over 55% in size
#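 Human tau K18 P301L (15 uM unlabeled, 0.24 uM Alexa 594-labeled) in 100 mM sodium acetate pH 7 with 20 uM heparin, 6 hr at 37 C. ThT 30 uM added, 1 hr ambient; Alexa 594 FP and total fluorescence read at 555/632 nm.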
# Luc counter – Counterscreen for Luciferase (Kinase-Glo TM) Inhibition; Potency, µM (highest dose often 38.3 µM), without a hit: top-dose activity change, negative = inhibition, hits mostly inhibitors; 200,000 compounds, 0.28% hits; Luciferin 4-monooxygenase (Photuris pensylvanica), Q27757; Kinase-Glo luciferase, ATP luminescence, 8 min; also: nearly all actives have a fitted effect of over 60% in size
#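 Compounds were added to a substrate mix at pH 7.2 (50 mM imidazole, 10 uM ATP, within the enzyme's linear range), followed by Kinase-Glo detection reagent; luminescence was measured after 8 minutes at ambient temperature.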
# Tau fibril FP – qHTS for Inhibitors of Tau Fibril Formation, Fluorescence Polarization. Microtubule-associated protein tau (Homo sapiens), P10636. K18 P301L tau heparin fibrillization, Alexa594 FP, 6 h. Potency, µM (titrated, usually from 57.7 µM), inactives show at the highest dose activity, negative = inhibition, actives largely listed as inhibitors. 280,000 compounds, 0.39% hits; also: nearly all actives have a fitted effect of over 55% in size
# Target sequence (P10636 561-689 P618L limits assumed): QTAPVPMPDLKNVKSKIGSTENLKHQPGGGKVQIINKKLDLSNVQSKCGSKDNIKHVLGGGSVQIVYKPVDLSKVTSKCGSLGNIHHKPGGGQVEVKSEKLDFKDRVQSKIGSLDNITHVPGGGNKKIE
#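 Read-out: fluorescence polarization of Alexa 594-labeled tau (0.24 uM), 555 nm excitation, 632 nm emission. Mixtures held 15 uM unlabeled K18 P301L, compound and 20 uM heparin, pH 7 acetate buffer, incubated 6 hr at 37 C.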
# NPSR antagonist – qHTS Assay for Antagonists of the Neuropeptide S Receptor: cAMP Signal Transduction; Q6W5P4; CHO-NPSR cells, cAMP TR-FRET, antagonist mode; Potency, µM (titrated, usually from 38.3 µM), for inactives: top-dose activity change, negative = inhibition, hits mostly inhibitors; 220,000 compounds, 1% hits; AID 1461, 2008; also: nearly all actives have a fitted effect of over 50% in size
# Target sequence (Q6W5P4 whole entry, looked up): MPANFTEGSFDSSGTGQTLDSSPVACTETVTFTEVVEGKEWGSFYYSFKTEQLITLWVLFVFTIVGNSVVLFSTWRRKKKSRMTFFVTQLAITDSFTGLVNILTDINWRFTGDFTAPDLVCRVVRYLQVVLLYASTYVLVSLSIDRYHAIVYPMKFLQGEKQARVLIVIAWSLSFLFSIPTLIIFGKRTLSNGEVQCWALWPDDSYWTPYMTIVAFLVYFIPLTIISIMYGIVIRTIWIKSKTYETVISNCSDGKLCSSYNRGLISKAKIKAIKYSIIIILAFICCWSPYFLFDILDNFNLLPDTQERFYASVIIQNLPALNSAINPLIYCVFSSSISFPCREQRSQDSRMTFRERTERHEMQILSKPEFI
# Tau ThT inhib – qHTS for Inhibitors of Tau Fibril Formation, Thioflavin T Binding. AID 1460, 2008. 270,000 compounds, 2.1% hits. Microtubule-associated protein tau (Homo sapiens), P10636. Potency, µM (series often up to 57.4 µM), for inactives: top-dose activity, negative = inhibition, usual class: inhibitors. recombinant tau K18 P301L (four-repeat tau fragment), heparin-induced fibrillization, ThT fluorescence; also: nearly all actives have a fitted effect of over 55% in size
#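 Aggregation was driven by heparin (20 uM final) acting on recombinant tau […] bearing P301L in 100 mM sodium acetate pH 7; fibrils were detected with Thioflavin T.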
# Active calls of the source: *; ? = inconclusive; . = no result given; [ ] = dose if it differs, or a comment. Calls follow the shape of the dose curve; as a rule, active = well fitted curve in the direction sought with a large enough effect; inconclusive = small, poorly fitted or top-dose-only effect, or another doubt; inactive = no such curve, though single readings can be large; an effect the other way counts as inactive or inconclusive. % is scaled to controls: 0 for no effect and ±100 for the full control effect; potency is read from the fitted curve at half-maximal effect.
SMILES,Tau fluor cs,Luc counter,Tau fibril FP,NPSR antagonist,Tau ThT inhib
CCOCCCN1C(=O)c2[nH]nc(-c3ccccc3O)c2C1c1ccc(CC)cc1 (stereo unspecified),?,.,3%,.,-15%
O=[N+]([O-])c1cc(S(=O)(=O)N2CCCC2)ccc1N/N=C/c1cccs1,-20%,-4%,5%,-3%[46.1 µM],-15%
COc1ccc(/C=N/Nc2snc(SC)c2C#N)cc1OC,11µM*[quencher],-4%,?,?,14µM*
Cc1cc(N/N=C/c2ccc3c(c2)OCO3)nc2ccccc12,-72%,.,3%,-39%,.
Nc1cccn2c(-c3ccc(Cl)c(Cl)c3)cnc12,?,-5%,-6%,-37%,13µM*
CCn1c(=O)c2cc(C(=O)N(CCCOC(C)C)Cc3ccco3)sc2c2ccccc21,-17%,.,7%,.,?
O=C1N=c2ccccc2=C1c1sc(NS(=O)(=O)c2ccccc2)nc1O,?,-1%,5%,-13%,7.1µM*
COc1cc2c(C=O)c3c4c(cc(OC)c(OC)c4c2cc1OC)CCN3C,?,-1%,-8%,.,14µM*
Cc1ccc(/C=N/Nc2nc3ccccc3s2)o1,14µM*[quencher],-5%,?,4%,?
COc1ccc2[nH]c3c(C)c4ccncc4c(C)c3c2c1,?,.,-8%,?,3.5µM*
O=C(COc1ccc(/C=N/NS(=O)(=O)c2ccccc2)cc1)Nc1cccc(Cl)c1,16µM*[quencher],.,8%,-29%[46.1 µM],?
O=Cc1ccc(Sc2nnc(-c3ccccc3)o2)c([N+](=O)[O-])c1,16µM*[quencher],-3%,?,-7%[46.1 µM],18µM*
COc1ccc(OC)c(Nc2nc(-c3ccc(C)cc3)nc3ccccc23)c1,?,.,-13%,.,1%
CCC(CC)c1nnc(NC(=O)c2ccc(N3CCCCC3)c([N+](=O)[O-])c2)s1,13%,1%,8%,-11%,14%
CN1/C(=C\C(=S)NC(=O)c2ccc([N+](=O)[O-])cc2)C(C)(C)c2ccccc21,-3%,-4%,3%,-1%,?
CC(=O)OCCN(C)c1cc(SC(C)C)c2nonc2c1[N+](=O)[O-],?,0%,-17%,-23%,14µM*
COc1ccc2[nH]c(C)c(CCN(Cc3cccs3)C(=S)Nc3ccc(F)cc3)c2c1,7.9µM*[quencher],3%,-2%,-18%[46.1 µM],?
Cc1cc(NC(=O)C(C)(C)C)cc(-c2nc3ncccc3o2)c1O,-22%,.,2%,.,-3%
COc1ccc(/C=N/Nc2nc(C)c([N+](=O)[O-])c(N(C)c3ccccc3)n2)cc1OC,-19%,-5%,0%,-1%[46.1 µM],?
COc1ccc(C(=O)COC(=O)c2cc(-c3cccs3)nc3ccccc23)cc1,?,.,?,.,-5%
C/C(=N\NC(=O)c1cnccn1)c1ccc([N+](=O)[O-])cc1,-11%,.,2%,-10%,?
Nc1ncnc2oc(-c3ccco3)c(-c3ccco3)c12,?,-9%,?,-12%[46.1 µM],20µM*
N#CC1=C(S)N=C(N)C(c2nc(-c3ccccc3)cs2)C12CCCC2 (stereo unspecified),?,-2%,?,-24%[46.1 µM],28µM*
CCc1ccccc1-n1c(SCC(=O)Nc2ccc(C)cc2)nc2n[nH]c(C)c2c1=N,?,.,-12%,.,-3%
Cc1ccc(-n2ncc3c(N4CCN(Cc5ccccc5)CC4)ncnc32)cc1C,-20%,.,8%,.,?
SMILES,Tau fluor cs,Luc counter,Tau fibril FP,NPSR antagonist,Tau ThT inhib
COC(=O)c1c(-c2cccs2)csc1NC(=O)COc1c(C)ccc(C)c1C,-19%,.,?,.,20µM*
O=C(Cn1cc(S(=O)(=O)Cc2ccc(F)cc2)c2ccccc21)NCc1ccccc1Cl,?,.,-9%,.,-14%
CCSc1nnc2c(n1)[nH]c1c(C)cccc12,0%,-6%,3%,-8%[46.1 µM],-11%
CCn1c2ccccc2c2nnc(N3CCN(c4cccc(Cl)c4)CC3)nc21,18µM*[quencher],.,8%,.,?
COCCCNC(=O)c1c(NC(=O)c2nc(S(C)(=O)=O)ncc2Cl)sc2c1CCCC2,-26%,.,-12%,.,13µM*
CCOc1ccc(NC(=S)NNC(=S)Nc2cccc(C(F)(F)F)c2)cc1,28µM*[quencher],.,?,26%,32µM*
